Our source for the growth values is PubChem BioAssay (NCI).

This is part of a sample that, as a whole, favours compounds with a hit. Of some 83,000 tested, about 20% had one in any assay.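 In brief: 96-well plates, 48 h treatment, single concentration, percent growth endpoint.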 Unmarked numbers belong to inactive results. Activity calls are given as the source filed them. How the source made its calls: active means growth percent below 10; inactive means the rest.

This assay concerns HL-60(TB) leukemia. As to the kind of experiment: NCI-60 one-dose screen, 48 h (100 = growth as untreated, 0 = no growth, -100 = all killed). Conditions: 10 µM unless noted.
With `O=C1/C(=C/c2ccc(-c3ccccc3C(F)(F)F)o2)SC(=S)N1CCc1ccc(O)cc1`, the growth was 20.8%.

Consider `COc1ccc(/C=N\Nc2nc(SCCC(C)C)nc(-c3ccc(OC)cc3)c2C#N)cc1`, for which the growth is 34%.

In the case of `CCOc1cc(C2C(Cl)C(=O)N2n2cnnc2)ccc1O` (stereo not given), the growth is 101%.

On to `OC1CCCN(Cc2ccccc2)C1` (stereo not given), for which the growth is 114%.

Consider `O=C1/C(=C/c2ccc(Br)cc2)COc2ccc(O)cc21`, for which the growth was -15.7% (active).

On to `CN(C)Cc1cc(C(C)(C)CC(C)(C)C)ccc1O`, for which the growth was 94.4%.

`COc1cc(/C=C/C(=O)Nc2ccc3c(c2)/C(=C\c2cccn2C)C(=O)N3)cc(OC)c1OC`: the growth is 40.6%.

For the molecule `Cc1cc(NS(=O)(=O)c2ccc(-c3cnc(C4CC4)o3)cc2)ccc1Cl`, the growth is 0.815% (active).

On to `BrCCCOc1ccc(Oc2ccc(OCCCBr)cc2)cc1`, for which the growth was 106%.

Consider `CC[N+](C)(CC)CCO`, for which the growth is 96.9%.

Turning to `COc1ccc(-c2nc(-c3cc(OC)cc(OC)c3)[nH]c2-c2ccc(OC)cc2)cc1`, the growth is 30.1%.

Turning to `COC(=O)c1c(C)nc(C)c2c1C(=O)C(Br)=C(NCc1ccccc1)C2=O`, the growth was -30.9% (active).

Turning to `COc1ccc(/C=N\NC(=O)CN2CCN(c3cc4c(cc3F)c(=O)c(C(=O)N/N=C/c3ccc(OC)cc3)cn4C3CC3)CC2)cc1`, the growth is 86.6%.

For the molecule `Cc1cn(-c2cc(C(=O)Nc3cccc(-n4ccc5c(NC(=O)c6ccccc6)nccc54)c3)cc(C(F)(F)F)c2)cn1`, the growth is 3.73% (active).

With `Nc1nc(N=Nc2ccc(O)cc2)cc(=O)[nH]1`, the growth was 95.6%.

With `O=Cc1[nH]c(Sc2ccccc2)c2ccccc12`, the growth is 12.1%.

As to `O=C(Nc1cccc(Cl)c1)Oc1c(Cl)c(Cl)c(Cl)c(Cl)c1Cl`, the growth is 101%.

As to `Cc1cc(=O)oc2cc(OCc3nn4c(Nc5nc6ccccc6s5)c(-c5ccccc5)nc4s3)ccc12`, the growth was 93.1%.

In the case of `O=C(NCCNc1nccc(-c2c(-c3cccc(O)c3)nc3sccn23)n1)Nc1cc(C(F)(F)F)cc(C(F)(F)F)c1`, the growth was 97.3%.

With `FC(F)(F)c1[nH]ncc1-c1nc2c(N3CCCCC3)cc3[nH]ncc3c2c2c1CCCC2`, the growth is -1.46% (active).

Regarding `Cc1c2cc[nH]c(=O)c2c(C)c2c1[nH]c1ccc(OC(=O)c3ccccc3)cc12`, the growth was 51.3%.

For the molecule `Cc1cnc(NC(=O)Nc2cc(Br)c(C)cc2OC[C@@H]2CNCCO2)cn1`, the growth is -25.3% (active).

In the case of `CCN(CC)c1cc(N)c(Cc2c(N)cc(N(CC)CC)cc2Cl)c(Cl)c1`, the growth was -8.28% (active).

As to `Cc1ccc(-c2c3c(N)c4c(nc3nc3c2c(C)nn3-c2ccccc2)CCCC4)cc1`, the growth was 98.5%.

With `CC(C)(C)CC(C)(C)NC(=O)Nc1ncccc1OCc1ccccc1`, the growth was 90.5%.

As to `CN(C)c1ccc(/C=C/c2ccnc3c(O)cccc23)cc1`, the growth was -26% (active).

As for `O=[N+]([O-])c1ccc(-c2cc3c(Nc4ccc(Cl)c(C(F)(F)F)c4)ncnc3s2)cc1`, the growth is -41.3% (active).

`c1ccc2oc(-c3cnc4nonc4n3)cc2c1`: the growth is 90.9%.

For the molecule `COc1cc(/C=N/OC(=O)Nc2ccccc2)cc(OC)c1OC`, the growth is 99.2%.

Consider `Clc1ccc2c(NCCN3CCN(c4ccnc(N5CCCC5)n4)CC3)ccnc2c1`, for which the growth was 37.4%.

On to `Nc1nc(-c2cccc(Br)c2)cc(-c2cc3ccccc3oc2=O)n1`, for which the growth was 100%.

As for `Cc1ccc(NC(=O)c2cc(NCc3cc(O)ccc3O)ccc2O)cc1`, the growth is 16.1%.

For `CCCn1c(=O)c2c(nc(-c3cccc(OCCCCl)c3)n2C)n(CCC)c1=O`, the growth was 107%.

In the case of `CN[C@@H](CCCNC(N)=NC/C=C(/C)CCC=C(C)C)C(=O)N(C)[C@@H](CCCNC(N)=NCC=C(C)C)C(=O)N[C@H](C)[C@H](OS(=O)(=O)O)c1ccc(OS(=O)(=O)O)c(COS(=O)(=O)O)c1`, the growth was 83.5%.

Consider `CN1CCN(Cc2ccc(NC(=O)c3[nH]ncc3Nc3ccnc4ccsc34)cc2)CC1`, for which the growth was -17.8% (active).

Regarding `CC1CCCC(C(=O)O)C1C(=O)O` (stereo not given), the growth was 81.8%.

As for `COc1ccc(-c2cnoc2-c2ccc(OC)cc2O)cc1`, the growth is 26.4%.

On to `O=C(Nc1ccc(Br)cc1F)c1cc(I)ccc1O`, for which the growth is -33.3% (active).

For the molecule `Oc1cc(O)c2c(=S)cc(-c3ccc(Cl)cc3)oc2c1`, the growth is 37.6%.

Take `O=C1Nc2ccccc2/C1=C/c1cccn1C(=O)c1ccc(Cl)s1`: the growth was 57.3%.
